# Screening results (PubChem BioAssay)
# HT1080 IDH1KD tx: qHTS for induction of synthetic lethality in tumor cells producing 2HG: qHTS for the HT-1080-IDH1KD cell line | HT-1080 IDH1 knockdown viability, ATP luminescence, 48 h | Potency, µM (series often up to 46.1 µM), for inactives: at the highest dose activity, negative = toxicity, hits mostly cytotoxic | actives 2% (n = 360,000) | AID 686971, 2013;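 further: 0% = DMSO wells and -100% = cell-free medium wells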
#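 Viability of IDH1-knockdown HT-1080 fibrosarcoma cells was assessed by CellTiter-Glo after 48 h at 37 °C with titrated compound; concentration-effect curves were classified by fit quality and response size.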
# ATXN viability: Viability Counterscreen for Primary qHTS for Inhibitors of ATXN expression; S2 cells (HEK-293 line with an ATXN2-luciferase reporter) viability, CellTiter-Fluor protease fluorescence, 24 h; Potency, µM (top dose mostly 56.7 µM), most hits filed as cytotoxic; actives 0.49% (n = 400,000); AID 651635, 2014; further: nearly all actives have a fitted effect of over 40% in size
# KB-V1 cytotox: qHTS assay for MDR1-selective chemotherapeutics: Primary screen using the drug-selected MDR subline cells KB-V1 | KB-V1 MDR cells viability, CellTiter-Glo, 72 h | actives 3.4% (n = 400,000) | AID 1347076, 2019 | Potency, µM (doses to about 46.1 µM), hits mostly cytotoxic; further: on the % scale 0 is the no-effect control and ±100 the full control effect; nearly all actives have a fitted effect of over 60% in size
#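 KB-V1 cells (P-gp-expressing MDR subline of KB-3-1) in phenol-red-free DMEM with 10% FBS were exposed to library compounds over a concentration series for 72 h at 37 degrees C. Viability read by CellTiter-Glo luminescence; concentration-effect curves fitted after normalization.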
# KB-3-1 tox: qHTS assay for MDR1-selective chemotherapeutics: Primary screen using the parental adenocarcinoma cell KB-3-1. KB-3-1 viability, CellTiter-Glo ATP luminescence, 72 h. Potency, µM (doses to about 46.1 µM), usual class: cytotoxic. actives 1.4% (n = 400,000); further: on the % scale 0 is the no-effect control and ±100 the full control effect; nearly all actives have a fitted effect of over 60% in size
#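 Using CellTiter-Glo luminescence, growth of non-resistant KB-3-1 adenocarcinoma cells is assessed 72 h after pin-tool compound addition at 37 °C. Normalized responses across the concentration series yield fitted curves.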
# ATXN2 expr inh: Primary qHTS for Inhibitors of ATXN expression; actives 0.72% (n = 360,000); Potency, µM (top dose mostly 57 µM), without a hit: at the top dose activity change, negative = inhibition, actives largely listed as inhibitors; HEK-293 ATXN2-luciferase reporter, luminescence, 24 h; further: on the % scale 0 is the no-effect control and ±100 the full control effect; nearly all actives have a fitted effect of over 55% in size
#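 qHTS (up to 57 uM final) was run with 24 h compound exposure of reporter cells at 37 °C. Each well was multiplexed: SteadyGlo luminescence measured ATXN2-luciferase expression after a fluorogenic Gly-Phe-AFC viability readout (25 uM final).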
# HT1080-NT tox: qHTS for induction of synthetic lethality in tumor cells producing 2HG: qHTS for the HT-1080-NT fibrosarcoma cell line | HT-1080-NT fibrosarcoma viability, CellTiter-Glo ATP luminescence, 48 h | Potency, µM (titrated, usually from 46.1 µM), for the others: at the highest dose activity, negative = less viability, most hits filed as cytotoxic | actives 1.6% (n = 360,000);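 further: NT is the 2HG producing partner of a matched IDH1 knockdown line; 0% = DMSO-treated cells and -100% = media-only wells without cells; nearly all actives have a fitted effect of over 55% in size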
#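 HT-1080-NT fibrosarcoma cells (2HG-overproducing), 750 cells/well in RPMI with 5% FBS, dosed after 2 h and incubated 48 h at 37C. CellTiter-Glo luminescence normalized to DMSO and no-cell wells; concentration-response curves fitted and classed.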
# * = called active by the depositor; i = inactive; u = inconclusive; x = no result shown; ! = not confirmed by another sample. This is a sample that favours compounds with a hit; in the whole collection about 6.2% have one here. The call rests on the fitted dose curve; in most records, active means well fitted curve in the direction sought with a large enough effect; inconclusive means small, poorly fitted or top-dose-only effect, or another doubt; inactive means no such curve, though single readings can be large; an effect the other way counts as inactive or inconclusive. Potency means the concentration at half of the fitted maximal effect.
SMILES,HT1080 IDH1KD tx,ATXN viability,KB-V1 cytotox,KB-3-1 tox,ATXN2 expr inh,HT1080-NT tox
COc1cc(/C=N/NC(=O)C(=O)/C=C2\NC3(CCCC3)Cc3ccccc32)ccc1O,-25%,u,u,i,-5%,-18%
O=C1CCN(Cc2ccccc2)CCN1[C@H](CSc1ccccc1)Cc1ccccc1,-13%,i,15µM*!,u,-7%,-7%
CC(=O)N1CCN(c2ccc(OCc3nn(C)c(C)c3-c3cccc4c(CCCOc5cc(C)c(Cl)c(C)c5)c(C(=O)O)n(Cc5cccnc5)c34)cc2)CC1,x,x,x,x,11%,x
Cc1cc(C)cc(NC(=S)/N=C(\N)Nc2nc(C)c3ccccc3n2)c1,-14%,i,18µM*,u,-20%,1%
COC(=O)Nc1ccc(S(=O)(=O)N2CCN(C)CC2)cc1,15%,i,i,i,5%,17%
COc1cc(NC(=O)COC(=O)C2CC2)c(C)cc1[N+](=O)[O-],8%,i,i,i,-1%,5%
CCCSc1nnc2c(n1)OC(c1cccs1)Nc1ccc(Br)cc1-2 (configuration not stated),x,i,i,i,9%,x
Cc1c(C(=O)N2CCOc3ccccc3C2)sc2ncnc(NCCCN3CCOCC3)c12,x,i,x,x,x,x
OCCNCc1cc(Br)ccc1OCc1ccccc1,-1%,i,15µM*,i,-21%,0%
CCn1c(N2CCN(S(=O)(=O)c3ccc(Cl)cc3)CC2)nc2ccccc21,u,i,8.2µM*,u,-31%,-27%
CCN1CCN(Cc2ccc(NC(=O)c3ccc(C)c(NC(=O)N4CCNC4=O)c3)cc2C(F)(F)F)CC1,-14%,u,u,i,u,0%
Cc1cc2oc(=O)cc(CN3CCN(c4ccc(Cl)c(Cl)c4)CC3)c2cc1Cl,4%,i,i,i,-6%,23%
N#CCSc1nnc(COc2cccc3ccccc23)n1-c1cccc(Cl)c1,u,u,u,i,-23%,u
CCCCCCCn1c(NC(=O)CC)nc2ccccc21,u,i,9.2µM*,u,u,-25%
COC(=O)C(C(=O)OC)C(CC(=O)c1ccc(C)cc1)c1cc(OC)c(OC)c(OC)c1 (configuration not stated),-7%,i,i,i,-18%,1%
Oc1c(N=NC(=S)Nc2ccccc2F)c2ccccc2n1Cc1ccccc1Cl,-1%,u,i,4.1µM*,-30%,13µM*
O=C(NCCCN1CCOCC1)c1ccc(Sc2ccc(F)cc2)c([N+](=O)[O-])c1,2%,i,23µM*,i,3%,3%
COc1cccc(-c2ccnc(-n3ncc(C(=O)NCC(C)(C)CN(C)C)c3C)n2)c1,x,i,x,x,x,x
CCN(CC(=O)Nc1ccc(OC)cc1)C(=O)c1oc2c(Cl)cccc2c1C,-17%,i,i,i,-1%,-26%
Cc1ccccc1-c1nc(CN2CCC(C(=O)NCCCN3CCOCC3)CC2)c(C)o1,-19%,i,i,i,-10%,10µM*
COc1ccc(-c2nc(SC(C)C(=O)NC3CC3)n[nH]2)cc1 (configuration not stated),2%,i,i,i,24%,10%
CCn1c(-c2ccccc2O)n[nH]c1=S,u,i,i,i,-6%,u
CCC(=O)Nc1ccc(N2CCCCC2)c(C(=O)Nc2ccccc2C)c1,0%,i,12µM*,i,4%,7%
O=C(O)[C@@H](c1ccc(OCc2ccc3ccccc3n2)cc1)C1CCCC1,x,x,x,x,28%,x
COc1ccc(N(CC(=O)Nc2cc(C)ccc2OC)S(=O)(=O)c2c(C)noc2C)cc1,u,i,9.2µM*,u,-35%,u
SMILES,HT1080 IDH1KD tx,ATXN viability,KB-V1 cytotox,KB-3-1 tox,ATXN2 expr inh,HT1080-NT tox
CC(C)NC(=O)c1cn([C@H]2CC[C@@H](NC(=O)/C=C/c3cccs3)CC2)nn1,x,i,x,x,x,x
N#C/C(=C\c1ccc(Cl)cc1)C(=O)NCC1CCCO1 (configuration not stated),x,i,i,i,9%,x
COC(=O)C[C@H]1C=C[C@H](NC(=O)C2CCOCC2)[C@@H](CO)O1,18%,x,i,i,x,13%
CCCn1c(SCC(=O)N2CCCCC2)nc2c1c(=O)n(C)c(=O)n2C,1%,i,i,i,9%,0%
C=CCN(c1ccccc1Cl)S(=O)(=O)c1cccc(C(=O)NCCc2ccc(OC)cc2)c1,-15%,i,2.3µM*,23µM*,-14%,-1%
O=C(Nc1cccc(C(F)(F)F)c1)C1CCCN1S(=O)(=O)c1cccc2nsnc12 (configuration not stated),x,x,7.3µM*,u,u,x
CCc1ccc(-n2c(C)nnc2SCc2nc(-c3ccc(OC)cc3)no2)cc1,x,u,i,i,u,x
COc1ccc(OC(C)C(=O)N(C)Cc2nc(-c3ccc(OC)cc3)no2)cc1 (configuration not stated),0%,i,18µM*,u,-16%,u
COc1ccc(Cn2nnnc2CN(Cc2cc3cc(C)ccc3[nH]c2=O)C2CCCC2)cc1,15%,i,16µM*,i,4%,0%
CCCCCCn1c(CN2CCN(Cc3ccccc3)CC2)nc2c1c(=O)n(C)c(=O)n2C,0%,u,18µM*,u,-26%,0%
Cc1ccc(CNC(=O)CCc2c(C)c3ccc(O)c(C)c3oc2=O)cc1,x,i,i,i,-8%,x
CCc1nc(N2CCC(C)CC2)c2oc3ccccc3c2n1,u,u,9.2µM*,i,-38%,u
COc1ccc(C(=O)c2c(C(F)(F)F)oc3c2C(=O)c2ccccc2C3=O)cc1OC,u,28µM*,9.2µM*,9.2µM*,u,9.2µM*
CCOCCCNC(=O)/C(C#N)=C/c1ccc(-c2ccc(S(=O)(=O)N3CCOCC3)cc2)o1,-1%,i,16µM*,i,-10%,-13%
